Each structure is given as a SMILES string. Out of some 320,000 compounds screened, about 1,700 (0.53%) were called active. Only a selection was taken, and actives are over-represented in it overall. A number with no mark means an inactive call.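 How the source made its calls: active means inhibition above the campaign mean of all compounds plus 3 SD (cut at about 26% in these data); inactive means the rest.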

For this experiment, the target named is Protein phosphatase methylesterase 1 (Homo sapiens) (UniProt Q9Y570). Briefly: human PME-1 methylesterase blockers – biochemical, fluorescence polarization, FP-Rh probe, HTS, primary screen (AID 2130).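 Further: competitive labeling of PME-1 active site by serine hydrolase directed probe; 0% = PME-1 with DMSO and 100% = wells lacking PME-1 enzyme; inhibitors block probe labeling so polarization falls and inhibition rises.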 Conditions: recombinant PME-1, FP-Rh probe fluorescence polarization; at 5.9 µM; active compounds read high. On the technique in general: In fluorescence polarisation assays a small probe gives low polarisation when free and higher when bound to something large.
Protein phosphatase methylesterase 1 (Homo sapiens), sequence (Q9Y570 whole entry, looked up): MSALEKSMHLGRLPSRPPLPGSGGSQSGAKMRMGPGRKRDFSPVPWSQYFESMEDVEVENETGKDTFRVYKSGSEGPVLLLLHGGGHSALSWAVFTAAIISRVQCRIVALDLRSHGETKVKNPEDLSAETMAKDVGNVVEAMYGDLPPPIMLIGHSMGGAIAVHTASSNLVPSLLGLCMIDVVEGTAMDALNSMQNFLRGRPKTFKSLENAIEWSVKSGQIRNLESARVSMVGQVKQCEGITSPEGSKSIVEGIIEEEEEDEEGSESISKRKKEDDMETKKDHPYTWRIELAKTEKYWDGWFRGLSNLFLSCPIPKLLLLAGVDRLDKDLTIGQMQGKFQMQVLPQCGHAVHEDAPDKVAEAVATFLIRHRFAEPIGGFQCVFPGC
The inhibition is the change of the read-out against control, counted positive when it falls. For the molecule `Cc1cccc(COc2ccccc2/C=N/Nc2ccc([N+](=O)[O-])cc2)c1`, the inhibition is 11.9%.

On to `COc1cc(/C=N\Nc2nc(-c3cccs3)c(NC(C)=O)s2)ccc1O`, for which the inhibition is 7.62%.

`COc1cc2ccccc2cc1C(=O)Nc1ccc(NC(=O)c2cccs2)cc1`: the inhibition is -34%.

For the molecule `CCc1noc(C)c1C(=O)Nc1nc2ccc(OC)cc2s1`, the inhibition was 2.67%.

Regarding `CCCCCCC(=O)Nc1nc(C)c(-c2csc(Nc3cc(Cl)ccc3OC)n2)s1`, the inhibition was 13.6%.

With `Cc1ccc(-c2csc(-c3c[nH]c4ccccc34)n2)cc1`, the inhibition was 27.5% (active).

Regarding `CC(C)c1c(C(=O)N/N=C/c2ccccc2C(=O)O)nnn1-c1nonc1N`, the inhibition was 3.05%.

As for `CCCc1cc(-c2nc(-c3ccc(C)cc3)cs2)ccn1`, the inhibition was -6.39%.

As for `CC(=O)c1ccc(OCC(O)CN2CCN(S(=O)(=O)c3cccc(Br)c3)CC2)cc1` (stereo not drawn), the inhibition is 7.43%.

Turning to `COC(C(=O)Nc1ccc(C(C)=O)cc1)c1ccccc1` (stereo not drawn), the inhibition was -5.79%.

As for `Cc1cc(OCC(=O)NCC(O)c2ccccc2)c2c(C)c(C)c(=O)oc2c1` (stereo not drawn), the inhibition was 1.37%.

Regarding `CC[N+](C)(CC)CCC[n+]1c(-c2ccccc2)c2cc(N)ccc2c2ccc(N)cc21`, the inhibition was 54.4% (active).

Take `CCN(CC)C(=O)CSC(Nc1cccc(F)c1)=C(C#N)C#N`: the inhibition is -5.27%.

With `COc1ccc(NC(C(=O)Nc2cccc(C(C)=O)c2)c2ccccc2)cc1` (stereo not drawn), the inhibition is 34.5% (active).

Turning to `CC(=O)Nc1ccc(S(=O)(=O)N2CCC(C(=O)N[C@@H](Cc3ccccc3)C(=O)O)CC2)cc1`, the inhibition was -6.81%.

In the case of `COc1cc(OC)cc(C(=O)NNC(=O)CCOc2ccccc2OC)c1`, the inhibition was -2.05%.

For `O=C(NCc1cccs1)C1CCN(S(=O)(=O)c2ccc3c(c2)OCCO3)CC1`, the inhibition was 10.8%.

Take `CCOC(=O)c1nc(Nc2ccc(C(=O)OC)cc2)c2ccccc2n1`: the inhibition is -3.8%.

For `Cc1ccc(-c2csc(-c3cc(C)on3)n2)cc1`, the inhibition was -0.04%.

On to `Oc1ccc(N=Cc2sc3ccccc3c2Cl)cc1`, for which the inhibition is 14.5%.

In the case of `C=CCn1cc(-c2cccc(C(F)(F)F)c2)cc(C#N)c1=O`, the inhibition is 1.51%.

On to `O=C(CNCc1cccs1)Nc1cc(S(=O)(=O)N2CCCC2)ccc1Cl`, for which the inhibition was 22%.

In the case of `CC(=O)N1CC[n+]2c(-c3ccc([N+](=O)[O-])cc3)csc21`, the inhibition was -1.65%.

Turning to `Cc1[nH]c2c(C(=O)N3CCCC(CCC(=O)NCc4ccccc4F)C3)cccc2c1C` (stereo not drawn), the inhibition was 28.6% (active).

Consider `COc1ccnc(Oc2ccccc2)c1-c1ncn[nH]1`, for which the inhibition was 3.26%.

For `O=C(Nc1ccc(OC(F)(F)F)cc1)c1ccc2c(c1)no[n+]2[O-]`, the inhibition was 32% (active).

Take `COCCN(C(=S)Nc1cccc(Cl)c1C)C(C)c1ccco1` (stereo not drawn): the inhibition was -13.2%.

`Cc1ccc(Cl)c(OCC(=O)N2CCc3ccccc3C2)c1`: the inhibition was 2.04%.

As for `COc1cc(NS(=O)(=O)c2ccc(NC(=O)c3ccc([N+](=O)[O-])cc3)cc2)ncn1`, the inhibition was 4.2%.

As for `CCOc1ccc(-c2cn(S(=O)(=O)c3cccc4nsnc34)nc2N)cc1`, the inhibition is 2.2%.

Consider `CCCCN1C(N)=NC[C@@H]1CC1CCCCC1`, for which the inhibition is -2.94%.

For `CCc1ccc2nc3sc(C(=O)Nc4nnc(CC)s4)c(N)c3cc2c1`, the inhibition was 65.8% (active).

As for `Cc1cccc(N2CCN(Cc3nc(C4CC4)no3)CC2)n1`, the inhibition is 0.08%.

Take `COCCOC(=O)c1sc(=S)n(CCOC)c1N`: the inhibition was 35% (active).

Regarding `COc1ccccc1N1CCN(C(=O)CCS(=O)(=O)c2ccc3c(c2)NC(=O)C(C)S3)CC1` (stereo not drawn), the inhibition was -1.07%.

Take `CCOC(=O)c1c(C)oc2ccc(OCC(=O)N(CC)CC)cc12`: the inhibition was -5.01%.

`COc1ccc(CN2CCCC(C(=O)c3ccc(Cl)cc3)C2)cc1Cn1cncn1` (stereo not drawn): the inhibition was 4.9%.

For `COc1ccccc1C(=O)NC(CCSC)C(=O)NNC(=O)c1ccccc1C` (stereo not drawn), the inhibition is -6.59%.

`CCC(=O)c1ccc(OCC(=O)Nc2ccc3nc(C)sc3c2)cc1`: the inhibition is -15.4%.

Consider `Cc1cc(C)c(C2C3=C(Nc4c2c(C)nn4-c2ccccn2)c2ccccc2C3=O)c(C)c1` (stereo not drawn), for which the inhibition is -4.18%.

For `N#CCCN(C(=O)COC(=O)C1CCN(c2ccc(C(F)(F)F)cn2)CC1)c1ccc(F)cc1`, the inhibition is 1.79%.

Turning to `Cc1ccc(-c2ccnc3nc(Sc4ncc(C(F)(F)F)cc4Cl)nn23)cc1`, the inhibition was -0.19%.

Turning to `CC(C)(C)OC(=O)NNc1c2ccccc2nc2ccccc12`, the inhibition was 17.6%.

Turning to `CC1CCC(CN2CCN=C2N(C)C)CC1` (stereo not drawn), the inhibition was 0.76%.

Take `Cc1ccc(NC(=O)Cc2nnc(SCC(=O)Nc3nncs3)n2C)cc1`: the inhibition was 5.14%.

With `Cc1nc(N=C(N)N)nc2c(C)cccc12`, the inhibition was -4.31%.

With `O=C(NCCS(=O)(=O)N1CCN(c2ccccc2F)CC1)c1ccc(Br)o1`, the inhibition is 3.82%.

With `O=c1nc(N2CCOCC2)nc2n1CCO2`, the inhibition is 0.45%.

As for `O=C(NC(=S)Nc1ncccn1)c1ccccc1Br`, the inhibition was -6.82%.

In the case of `COc1ccc2nc(NC(=O)c3ccc(Br)s3)sc2c1`, the inhibition was -12.8%.

On to `CCO[C@H]1OC(C(=O)N2CCN(Cc3ccccc3)CC2)=C[C@@H](c2cn(C(C)=O)c3ccccc23)[C@@H]1CCCO`, for which the inhibition is 10.4%.

For `Cc1ccccc1CC1(CO)CCCN(Cc2ccc3c(c2)OCCO3)C1` (stereo not drawn), the inhibition is 3.22%.

`COc1ccc(NC(=O)CCCNC(=O)Cn2cnc3sc4c(c3c2=O)CCCC4)cc1OC`: the inhibition was 3.69%.

In the case of `CC(C)CCOc1ccc(C(=O)C[N+]2(C)CCOCC2)cc1`, the inhibition was 1.1%.

For `Cn1nccc1NC(=O)Nc1ccc(OC(F)(F)F)cc1`, the inhibition is 8.73%.

As for `O=c1[nH]n(-c2ccc([N+](=O)[O-])cc2)c(=O)c2ccccc12`, the inhibition was 26.6% (active).

Regarding `Cc1ccccc1N1CC(C(=O)Nc2ccc3c(c2)OCO3)CC1=O` (stereo not drawn), the inhibition is 0.7%.

`COc1ccc2nc(Nc3nc4cc5c(cc4s3)OCCO5)sc2c1`: the inhibition was 92.8% (active).
